According to the supplement of paper PMC3334620:
In all, about 33,000 sequences were measured (“E-score (-0.5 to 0.5)”: median about -0.053, highest 2% from about 0.37 on). The entries come from a sample that favours the highest values as a whole.

Target: Hap1 (UniProt P0CE41)
Test: PBM E-score (8-mer binding enrichment) (E-score (-0.5 to 0.5)); higher = stronger / more preferred TF binding
Conditions: protein concentration: 200 nM; construct: GST-DNA-binding domain
Description: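 Universal 'all 10-mer' protein binding microarrays (Agilent AMADID 015681) probed with GST-tagged S. cerevisiae TFs (full-length or DBD) made by in vitro transcription/translation (PURExpress), about 100-200 nM. Bound TF was detected with fluorescent anti-GST. Each ungapped 8-mer (which stands for itself and its reverse complement) is scored by the PBM enrichment score (E-score), a modified Wilcoxon-Mann-Whitney statistic from -0.5 to +0.5, computed with the Universal PBM Analysis Suite. Scale: above 0.35 generally sequence-specific binding.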

UniProt P0CE41, sequence (P0CE41 whole entry): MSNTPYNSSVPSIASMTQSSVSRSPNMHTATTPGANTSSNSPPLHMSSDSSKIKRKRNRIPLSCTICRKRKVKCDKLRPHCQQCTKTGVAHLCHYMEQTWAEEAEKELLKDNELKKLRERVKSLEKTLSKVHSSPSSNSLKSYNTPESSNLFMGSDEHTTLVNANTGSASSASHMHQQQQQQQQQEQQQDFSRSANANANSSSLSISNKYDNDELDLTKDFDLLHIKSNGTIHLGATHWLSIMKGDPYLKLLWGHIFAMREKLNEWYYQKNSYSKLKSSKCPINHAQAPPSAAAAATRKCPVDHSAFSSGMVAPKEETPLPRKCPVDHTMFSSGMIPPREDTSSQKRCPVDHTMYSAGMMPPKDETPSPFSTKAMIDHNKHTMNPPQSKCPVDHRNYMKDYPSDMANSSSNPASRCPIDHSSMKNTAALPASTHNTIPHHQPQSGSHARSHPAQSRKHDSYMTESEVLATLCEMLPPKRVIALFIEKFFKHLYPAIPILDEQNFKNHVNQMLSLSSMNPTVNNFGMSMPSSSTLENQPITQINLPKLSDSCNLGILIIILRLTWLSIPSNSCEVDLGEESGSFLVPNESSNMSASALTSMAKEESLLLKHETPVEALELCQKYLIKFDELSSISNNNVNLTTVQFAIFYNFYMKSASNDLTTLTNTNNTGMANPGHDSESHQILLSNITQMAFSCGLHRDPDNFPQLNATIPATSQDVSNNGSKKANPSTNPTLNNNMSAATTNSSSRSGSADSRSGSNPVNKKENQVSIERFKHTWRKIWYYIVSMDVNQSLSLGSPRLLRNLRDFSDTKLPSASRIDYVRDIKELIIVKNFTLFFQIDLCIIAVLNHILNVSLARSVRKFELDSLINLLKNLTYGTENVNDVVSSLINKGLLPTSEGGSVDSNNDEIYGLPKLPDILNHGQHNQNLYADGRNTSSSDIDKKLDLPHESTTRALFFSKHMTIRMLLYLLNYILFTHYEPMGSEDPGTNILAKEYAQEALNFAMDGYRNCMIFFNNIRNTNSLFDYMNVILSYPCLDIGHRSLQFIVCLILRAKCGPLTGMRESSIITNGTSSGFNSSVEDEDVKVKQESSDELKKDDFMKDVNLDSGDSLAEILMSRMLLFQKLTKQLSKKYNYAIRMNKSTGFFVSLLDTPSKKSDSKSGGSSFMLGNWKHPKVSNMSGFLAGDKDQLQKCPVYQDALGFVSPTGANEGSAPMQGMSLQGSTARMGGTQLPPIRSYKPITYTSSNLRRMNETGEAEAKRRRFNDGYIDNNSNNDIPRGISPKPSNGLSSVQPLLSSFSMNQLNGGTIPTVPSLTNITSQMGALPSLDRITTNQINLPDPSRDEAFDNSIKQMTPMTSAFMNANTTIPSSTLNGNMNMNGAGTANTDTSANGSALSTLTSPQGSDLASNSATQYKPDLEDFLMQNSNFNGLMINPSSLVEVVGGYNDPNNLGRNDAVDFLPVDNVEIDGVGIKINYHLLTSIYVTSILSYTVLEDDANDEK

First: ATGACGAG
Second: CCCGCACC
The “PBM E-score” value of the first is lower: -0.168 for the first, 0.151 for the second.

Going from ATCCCAAC to GGCAGGAC, the “PBM E-score” value rises from -0.239 to 0.0548.

First: CATAAGAC
Second: CCGAGCCA
The “PBM E-score” value of the first is lower: 0.0262 for the first, 0.347 for the second.

Going from CCGAGAGC to CCGAGCGG, the “PBM E-score” value falls from 0.396 to 0.395.

Going from CCGAGAGA to CCGAGCGC, the “PBM E-score” value rises from 0.309 to 0.384.

Compared with ACGAGCGG, ACGAGAGC is lower in “PBM E-score” value: 0.161 for the first, -0.0925 for the second.

First: ACGAGCGC
Second: CCGAGCGA
The “PBM E-score” value of the first is lower: -0.00987 for the first, 0.36 for the second.

Compared with CCGAGCCG, ACGAGCCG is lower in “PBM E-score” value: 0.397 for the first, 0.0797 for the second.

Compared with GCGAGCGC, ACATTGGA is lower in “PBM E-score” value: 0.137 for the first, -0.0771 for the second.

Compared with AAGCTGCC, CATTTCCC is higher in “PBM E-score” value: 0.0235 for the first, 0.162 for the second.

Going from ATCTACGG to CCTGAGCA, the “PBM E-score” value falls from 0.299 to -0.151.

Going from AAAGCCGT to AAAGCCCT, the “PBM E-score” value falls from 0.322 to -0.0264.

Compared with AAAGCCCC, CAAGCCGA is higher in “PBM E-score” value: 0.106 for the first, 0.24 for the second.

Going from AAAGCCGG to AAAGCCGA, the “PBM E-score” value falls from 0.439 to 0.426.

Going from AAAGCCGC to TAAGCCGA, the “PBM E-score” value rises from 0.305 to 0.382.

First: AAAGCCCG
Second: CAAGCCGG
The “PBM E-score” value of the first is higher: 0.374 for the first, 0.292 for the second.

First: AAAGCCTG
Second: GAAGCCGA
The “PBM E-score” value of the first is lower: -0.184 for the first, 0.308 for the second.

Compared with GCCGCTTA, GTAGCCAC is lower in “PBM E-score” value: 0.073 for the first, -0.194 for the second.

Compared with GTTTTAGA, AGAGAACG is lower in “PBM E-score” value: 0.00012 for the first, -0.258 for the second.

Compared with CAATTCGG, GTGCTGCA is lower in “PBM E-score” value: 0.267 for the first, 0.0816 for the second.

Compared with CCAGCACG, AAAAGCCG is higher in “PBM E-score” value: -0.13 for the first, 0.414 for the second.

Going from AAAAGCCT to AAAAGCCC, the “PBM E-score” value rises from -0.221 to 0.138.

First: AGCTTTGG
Second: ACCGGACA
The “PBM E-score” value of the first is lower: -0.135 for the first, 0.411 for the second.

Compared with GCCGGATA, CCCCGACC is lower in “PBM E-score” value: 0.426 for the first, 0.238 for the second.

Going from CCCCGACA to ACTGGACA, the “PBM E-score” value falls from 0.302 to -0.00994.

Going from CCCCGACG to CCCGGATA, the “PBM E-score” value falls from 0.379 to 0.325.

Going from AGCGGACA to ACCGGATA, the “PBM E-score” value rises from 0.326 to 0.359.

First: CCGGGACG
Second: CCCGGACG
The “PBM E-score” value of the first is lower: 0.199 for the first, 0.388 for the second.

First: CACGGACG
Second: AGATCCCG
The “PBM E-score” value of the first is higher: 0.331 for the first, 0.283 for the second.

Going from AGTACCCG to CGAAAGAG, the “PBM E-score” value falls from 0.1 to 0.0191.

Compared with AGGTGCTC, CCTGGAGC is higher in “PBM E-score” value: -0.269 for the first, -0.197 for the second.

Compared with ACTCGCAA, GTCCACTA is higher in “PBM E-score” value: -0.231 for the first, -0.102 for the second.

Compared with GAACTGCC, CTACCATA is lower in “PBM E-score” value: -0.0156 for the first, -0.191 for the second.

Going from GATGAGCA to ACAATAGG, the “PBM E-score” value rises from -0.0729 to -0.0571.

Compared with GAAACGTC, GATATGCA is higher in “PBM E-score” value: -0.0511 for the first, 0.0359 for the second.

Going from AGCTACTG to CCCGGACA, the “PBM E-score” value rises from -0.00261 to 0.39.

First: TCCGGACA
Second: CCGGGACA
The “PBM E-score” value of the first is higher: 0.444 for the first, 0.299 for the second.

Compared with TGCGGACA, TACGGACA is higher in “PBM E-score” value: 0.22 for the first, 0.291 for the second.

Going from GACGGACA to GCCGGACA, the “PBM E-score” value rises from 0.325 to 0.423.

First: CCCGGACC
Second: GCCGGACC
The “PBM E-score” value of the first is higher: 0.361 for the first, 0.341 for the second.

Compared with CCGGGCTC, ACACTCAG is lower in “PBM E-score” value: 0.243 for the first, -0.208 for the second.

Compared with TACCCCGA, AACCCCCA is lower in “PBM E-score” value: 0.398 for the first, -0.217 for the second.

Compared with TCCCCCGA, ACACCCGA is lower in “PBM E-score” value: 0.393 for the first, 0.305 for the second.

Compared with GCCCCCGA, GACCCCGA is higher in “PBM E-score” value: 0.2 for the first, 0.285 for the second.

Going from AACCCCGA to CACCCCGA, the “PBM E-score” value falls from 0.456 to 0.229.

First: AACCCCGT
Second: ACCCCCGT
The “PBM E-score” value of the first is higher: 0.329 for the first, 0.126 for the second.

First: CCCCCCGA
Second: ACCCCCGA
The “PBM E-score” value of the first is lower: 0.253 for the first, 0.371 for the second.
